# Reference: PubChem BioAssay AID1508625 (Wald Lab, School of Medicine, Case Western Reserve …, 2021)
# Assay: small molecules boosting NK-mediated OVCAR3 lysis – imaging, primary NK cells, calcein-AM imaging, primary screen (AID 1508625);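 further: compound given to NK cells 16 h before adding targets at 1.5 to 1 ratio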;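 on z-score: more negative robust z means stronger NK killing of tumor cells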
# Settings: OVCAR3 lysis by primary NK cells, at 5 µM; z-score: measured here: robust Z-score, single-point normalisation
SMILES,"corrected activity, negative = more killing [%]",z-score
COc1cc(NC(=O)c2cc(Cl)cc(Cl)c2OC)ccc1NC(=O)c1ccccc1Cl,-1.43,-0.797
CCCCN(C)C(=O)c1cc2c(=O)n3cccc(C)c3nc2s1,-6.29,-1.78
Cc1ccc(-n2nc(C)c(C=Cc3onc(C)c3[N+](=O)[O-])c2C)cc1,-6.18,-1.84
O=C(NCC1CCCO1)c1ccc(COc2ccc(Cl)cc2)cc1 (stereo unspecified),-2.84,-1.58
CC(=O)C1C(=O)CC(c2ccccc2)CC1=O (stereo unspecified),-5.17,-2.04
CCOC(=O)c1c(NC(=O)c2ccc(C(=O)c3ccccc3)cc2)sc2c1CCCC2,-3.96,-0.836
COc1ccc(C(=O)N2N=C(C3CCCCC3)CC2(O)C(F)(F)F)cc1OC (stereo unspecified),-5.29,-1.58
CCc1cccc(NC(=O)CN(C)S(=O)(=O)c2cccs2)c1,-4.79,-1.36
O=C(CSc1nnc(-c2cccc(Br)c2)o1)c1ccc2c(c1)CCCC2,-3.57,-1.33
COc1ccc2ccccc2c1C=Nc1cc(C)ccc1C,-0.753,-0.32
COc1ccc(Cl)cc1NC(=O)c1cnn2c(C(F)(F)F)cc(-c3ccc(C)cc3)nc12,-0.972,-0.309
Cc1cc(C)nc(N=C(N)Nc2cccc(F)c2)n1,0.14,0.0433
Cn1c(SCc2c[nH]c3cc([N+](=O)[O-])ccc23)nc2sc3c(c2c1=O)CCCC3,-1.25,-0.47
COc1ccc(-c2nn(-c3ccccc3)cc2C(=O)OCc2ccccc2)cc1,-2.27,-1.22
O=C(Nc1ccc2c(c1)CCC2)c1ccc2c(=O)n(C3CCCCC3)c(=S)[nH]c2c1,-2.41,-0.766
COc1cc2c(cc1NC(=O)Nc1cc3oc4ccccc4c3cc1OC)oc1ccccc12,-6.21,-1.85
COc1ccc(OC)c(NC(=O)CSc2nc3c([nH]c4ccccc43)c(=O)n2C)c1,-8.66,-2.15
COCCNCCCSc1ccc(Cl)cc1,-1.98,-0.737
Cc1cccc(C)c1OCCCCCCN1CCOCC1,-1.15,-0.473
CCC(Sc1nc(C)cc(C)n1)C(=O)Nc1nnc(C)s1 (stereo unspecified),-9.03,-2.8
O=C1C2C3C=CC(C3)C2C(=O)N1CCCO (stereo unspecified),-1,-0.311
Cc1c(C(=O)Oc2cccc3ccccc23)cccc1[N+](=O)[O-],-7.35,-2.77

SMILES,"corrected activity, negative = more killing [%]",z-score
Cc1c(C(=O)NC(C)C)oc2ccc(S(=O)(=O)N3CCOCC3)cc12,-3.41,-0.849
COc1ccccc1CN1CCN(C2CCN(Cc3ccccc3)CC2)CC1,0.136,0.0605
O=C1C(=Cc2ccccc2)SC(=S)N1C1CCS(=O)(=O)C1 (stereo unspecified),-2.25,-0.887
O=C(Cn1cnc2ccccc2c1=O)NCCC(=O)NC1CCCCCC1,-3.69,-1.17
FC(F)(F)c1ccc(Oc2cccc(C(F)(F)F)c2)nc1,-1.98,-1.1
CC1(C)NN=C(N)SC1=O,-0.451,-0.14
O=C(Nc1cccc2ccccc12)ON=Cc1ccc(F)cc1,-4.41,-1.4
COc1ccc(N(CC(=O)Nc2c(C)n(C)n(-c3ccccc3)c2=O)S(C)(=O)=O)c(OC)c1,-0.645,-0.246
Cc1ccc(-c2noc(-c3ccccc3F)n2)cc1,-2.22,-0.911
CCOc1ccc(S(=O)(=O)Nc2ccc(Cl)cc2)c2cccnc12,-3.11,-0.989
CCOC(=O)c1ccc(NC(=O)C2CCN(C(=O)c3cccs3)CC2)cc1,-6.67,-2.48
COc1ccc(-c2ccc3c(N)c(C(=O)Nc4ccc(Br)cc4)sc3n2)cc1,-3.35,-1
O=C(CNC(=O)OCc1ccccc1)Oc1cc2oc(=O)c3c(c2cc1Cl)CCC3,-2.23,-0.829
O=C(CSc1nc2cc3c(cc2c(=O)n1Cc1ccco1)OCO3)NCc1ccccc1,-4.67,-1.24
Nc1cc(OC(=O)c2ccccc2Br)nn1S(=O)(=O)c1ccccc1,-1.18,-0.375
Cc1ccc(N2CC(C(=O)Nc3cccc(C)n3)CC2=O)cc1 (stereo unspecified),-3,-1.13
N#Cc1c2c(c(-n3ccnc3)n3c1nc1ccccc13)CCC2,-2.49,-0.772
Cc1ccc(S(=O)(=O)n2cnc3ccccc32)cc1C,-9,-2.79
Cc1c(C(=O)NCc2ccc(F)cc2)sc2ncn(Cc3ccccc3Cl)c(=O)c12,-2.74,-0.998
COc1ccc(N2C3=C(C(=O)CC(C)(C)C3)C(c3cccc(F)c3)C3=C2CC(C)(C)CC3=O)c(OC)c1,-1.83,-0.581
CSc1nnc2c(n1)OC(c1ccc(C(=O)O)cc1)Nc1ccccc1-2 (stereo unspecified),-1.74,-0.616
